Laboratory results published in PubChem BioAssay AID1159580 (chemical genetic matrix, 2015).
The whole screen tested about 5,500 compounds, of which about 2,000 (36%) were called active. Not shown: some 18% with an inconclusive outcome. Cut-off read from the data, not from the text of the source: active = normalized growth mostly below about 0.91 (no sharp cut-off); inconclusive = no clear call, values can overlap the other calls; inactive = mostly above about 0.92. Some of the results follow.

Assay: chemical genetic growth profiling, strain panel (AID 1159580);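 note: tested at 20 µM; growth read once vehicle control cultures reached saturation at 30 °C; 1 = growth at the plate median or of vehicle wells; lower values mean less growth of the strain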
Details: S. cerevisiae deletion strains, growth OD
[1] = locus YAL013W, strain DEP1, active compounds read low
[2] = locus YAL040C, strain CLN3, active compounds read low
[3] = locus YCL061C, strain MRC1 (second series), active compounds read low
[4] = locus YDR150W, strain NUM1, active compounds read low
[5] = locus YDR363W, strain ESC2, active compounds read low
[6] = locus YER002W, strain NOP16, active compounds read low
[7] = locus YGR078C, strain PAC10, active compounds read low
[8] = locus YMR307W, strain GAS1, active compounds read low
[9] = locus YNL175C, strain NOP13, active compounds read low
[10] = locus YNL197C, strain WHI3, active compounds read low
[11] = locus YNL224C, strain SQS1, active compounds read low
[12] = locus YNL322C, strain KRE1, active compounds read low
[13] = locus YOR083W, strain WHI5 (second series), active compounds read low
[14] = locus YPL055C, strain LGE1, active compounds read low
[15] = locus YPL241C, strain CIN2, active compounds read low
[16] = locus YJR075W, strain HOC1, active compounds read low
[17] = locus YMR263W, strain SAP30, active compounds read low

Measured: normalized growth

OC[C@H]1O[C@@H](n2cnc3c(N[C@H]4CC5CCC4C5)ncnc32)[C@H](O)[C@@H]1O (stereo partly drawn)
inactive: [1] 1 | [2] 1.02 | [3] 1.01 | [4] 1.01 | [5] 1 | [6] 1.02 | [7] 1.03 | locus YGR229C, strain SMI1, active compounds read low 0.938 | [8] 0.999 | locus YNL128W, strain TEP1, active compounds read low 0.992 | [9] 1.01 | [10] 0.994 | [11] 0.974 | [12] 1.01 | [13] 1.04 | [14] 1.03 | [15] 1.01

CCCn1c(=O)c2[nH]c(C3CCCC3)nc2n(CCCOC(=O)c2ccc(S(=O)(=O)F)cc2)c1=O
inactive: [1] 0.992 | [2] 0.987 | [3] 1.01 | [5] 0.998 | [6] 1 | [7] 1.02 | [16] 0.994 | [17] 0.999 | [9] 1.01 | [10] 1 | [11] 1.01 | [13] 0.995 | [14] 1.01

CCOC(=O)C1C(c2cccnc2)C(C(=O)OCC)C(O)(C(F)(F)F)NC1(O)C(F)(F)F (stereo not drawn)
inactive: [1] 1 | locus YBR229C, strain ROT2, active compounds read low 1 | locus YCL061C, strain MRC1, active compounds read low 1.02 | locus YDL101C, strain DUN1, active compounds read low 1 | [4] 0.985 | locus YEL061C, strain CIN8, active compounds read low 0.985 | [7] 1.01 | locus YHR030C, strain SLT2, active compounds read low 1.01 | locus YHR087W, strain rtc3, active compounds read low 1.01 | locus YJR043C, strain POL32, active compounds read low 0.996 | [16] 1.03 | locus YKL190W, strain CNB1, active compounds read low 1.01 | locus YLR039C, strain RIC1, active compounds read low 1.05 | locus YLR058C, strain SHM2 (second series), active compounds read low 1.01 | locus YLR085C, strain ARP6, active compounds read low 1.01 | locus YLR262C, strain YPT6, active compounds read low 1.02 | locus YML094W, strain GIM5, active compounds read low 0.965 | locus YMR219W, strain ESC1, active compounds read low 1.01 | [17] 1.04 | [8] 0.995 | locus YNL153C, strain GIM3, active compounds read low 1.01 | locus YNL298W, strain CLA4 (second series), active compounds read low 1 | [12] 0.994 | locus YNR030W, strain Alg12, active compounds read low 1 | locus YOL006C, strain TOP1, active compounds read low 0.963 | [14] 1 | [15] 1.02 | locus YPR135W, strain CTF4, active compounds read low 0.982
